Potency data for 65 compounds are collected here from PubChem BioAssay AID504339 (National Center for Advancing Translational Sciences (NCATS), 2011).

Hit rate of the full screen: of about 390,000 compounds, about 17,000 (4.4%) were called active. Entries that show only a call come without a potency. Inconclusive results (about 8%) are left out. Calls come from the whole dose curve; as a rule, active = well fitted inhibition curve with a large enough effect; inconclusive = small, poorly fitted or top-dose-only effect; inactive = no such curve, though single readings can be large or run the other way. For the sample, actives were picked, then their nearest neighbours and some compounds at random.
Potency is the fitted concentration of half-maximal effect.

Sequence of Lysine-specific demethylase 4A (Homo sapiens) (O75164 whole entry, looked up, the tested form may be a part): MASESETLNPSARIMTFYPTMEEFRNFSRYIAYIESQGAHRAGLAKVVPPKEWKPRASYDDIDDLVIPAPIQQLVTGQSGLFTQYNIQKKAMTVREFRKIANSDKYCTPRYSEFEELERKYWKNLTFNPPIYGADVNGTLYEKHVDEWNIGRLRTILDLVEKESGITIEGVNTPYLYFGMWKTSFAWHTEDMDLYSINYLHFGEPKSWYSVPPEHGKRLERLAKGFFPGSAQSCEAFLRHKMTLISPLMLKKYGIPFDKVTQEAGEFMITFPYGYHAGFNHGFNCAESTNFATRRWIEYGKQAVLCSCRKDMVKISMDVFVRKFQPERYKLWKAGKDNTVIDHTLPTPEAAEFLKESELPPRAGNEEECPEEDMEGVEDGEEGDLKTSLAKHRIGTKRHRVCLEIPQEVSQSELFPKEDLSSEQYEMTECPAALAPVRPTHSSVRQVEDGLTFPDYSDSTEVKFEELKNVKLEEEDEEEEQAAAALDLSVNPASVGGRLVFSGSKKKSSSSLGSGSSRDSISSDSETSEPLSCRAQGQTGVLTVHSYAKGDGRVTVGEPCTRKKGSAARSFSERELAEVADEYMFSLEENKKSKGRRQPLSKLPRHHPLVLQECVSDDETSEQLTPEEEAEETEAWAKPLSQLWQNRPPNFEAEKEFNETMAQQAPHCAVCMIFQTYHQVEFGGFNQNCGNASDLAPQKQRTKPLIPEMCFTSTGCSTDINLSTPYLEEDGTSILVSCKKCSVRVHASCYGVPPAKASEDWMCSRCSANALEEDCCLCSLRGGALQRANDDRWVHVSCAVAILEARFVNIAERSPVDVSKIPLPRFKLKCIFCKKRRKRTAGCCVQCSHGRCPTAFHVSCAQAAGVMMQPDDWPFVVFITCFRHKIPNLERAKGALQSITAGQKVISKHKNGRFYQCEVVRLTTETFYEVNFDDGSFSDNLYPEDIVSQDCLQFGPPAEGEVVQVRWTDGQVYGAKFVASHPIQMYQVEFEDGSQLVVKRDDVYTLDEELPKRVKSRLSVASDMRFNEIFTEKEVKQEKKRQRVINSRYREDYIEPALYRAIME

The assay has as its target Lysine-specific demethylase 4A (Homo sapiens) (UniProt O75164). Briefly: qHTS Assay for Inhibitors of JMJD2A-Tudor Domain. Note: nearly all actives have a fitted effect of over 50% in size. As to conditions: AlphaScreen JMJD2A-Tudor / H3K4me3 peptide binding; series mostly up to 114 µM.
As to `Cc1ccc(/C=C/C(=O)Nc2cc(S(=O)(=O)N3CCCCCC3)ccc2OCC(F)(F)F)o1`, the Potency result is “inactive”.

Consider `COc1ccc(N(CC(=O)NCC2CCCO2)C(=O)CCC(=O)Nc2nccs2)c(OC)c1` (stereo not given), for which the Potency result is “inactive”.

For the compound `CC(C)(C)OC(=O)N1CCC(c2c(C(=O)NCCc3ccsc3)cnn2-c2ccc(F)cc2F)CC1`, the Potency result is “inactive”.

For the compound `Cc1ccc2c(c1)N(C(=O)Nc1ccc(Br)cc1F)CCO2`, the Potency result is “inactive”.

With `C/C(=N\Nc1ccc(Cl)nn1)c1ccccc1O`, the Potency entry was “inactive”.

Consider `COc1ccc(-c2cc(C(=O)Nc3sc4c(c3C(N)=O)CCCC4)no2)cc1`, for which the Potency result is “inactive”.

As for `COc1ccc(-c2cc(-c3nc(-c4cc(OC)c(OC)c(OC)c4)no3)[nH]n2)c(OC)c1`, the Potency entry was “inactive”.

With `Cc1cc(C)cc(NS(=O)(=O)c2ccc(-c3cc(C)no3)s2)c1`, the Potency entry was “inactive”.

Turning to `Cc1nc2ccc(S(=O)(=O)NC(C(=O)NCc3ccccc3Cl)C(C)C)cc2s1` (stereo not given), the Potency entry is “inactive”.

With `C/C=C/c1ccc(OCCCCN2CCC(C)CC2)c(OC)c1`, the Potency is 3.16 µM (active).

Regarding `Cn1c(CC(=O)Nc2ccccc2)nnc1SCC(=O)c1ccccc1`, the Potency result was “inactive”.

In the case of `CN(C)c1nccc(NCc2ccccc2)c1C#N`, the Potency entry is “inactive”.

As for `COc1cccc(CN2CCNC(=O)C2CC(=O)N(C)CCc2ccccn2)c1` (stereo not given), the Potency entry was “inactive”.

In the case of `O=S(=O)(NC1CC1)c1ccc2c3c(cccc13)CC2`, the Potency is 17.8 µM (active).

With `Cc1ccc(S(=O)(=O)CC(=O)NC(C)c2ccccc2)cc1` (stereo not given), the Potency result was “inactive”.

As to `COC(=O)c1ccc(Oc2nc(Nc3ccc(F)cc3)nc(N3CCCC3)n2)cc1`, the Potency result was “inactive”.

For the compound `CN(Cc1ccccc1)C(=O)c1cc2c(=O)n(C)c3ccccc3c2s1`, the Potency result was “inactive”.

Regarding `Cc1nnc(C)n1-c1ccc(C(=O)Nc2cccc(Br)c2)cc1`, the Potency result was “inactive”.

On to `Oc1c(CN2CCOCC2)ccc(CN2CCOCC2)c1O`, for which the Potency is 3.55 µM (active).

Take `COc1ccc(OC)c(NC(=O)C2CCN(S(=O)(=O)c3ccc(C)cc3)CC2)c1`: the Potency entry is “inactive”.

`CCOC(=O)c1cnc2c(C)cc(Cl)cc2c1NCCc1ccc(OC)c(OC)c1`: the Potency entry is “inactive”.

Take `Cc1cccc(NC(=O)Cn2nc(-c3ccc(Cl)cc3)c3ccccc3c2=O)c1`: the Potency result is “inactive”.

Take `O=C(CSc1ncc(CO)n1Cc1ccc(F)cc1)NCc1ccco1`: the Potency result is “inactive”.

As to `O=C1c2ccccc2-c2ncnc3c(N4CCOCC4)cc(N4CCOCC4)c1c23`, the Potency was 44.7 µM (active).

`CCOC(=O)c1[nH]cnc1C(=O)NC1CCCCC1`: the Potency is 3.98 µM (active).

Take `Cc1nc2c(-c3ccccc3)c(C)nn2c(C)c1CCC(=O)NCCc1ccccc1`: the Potency result is “inactive”.

For the compound `O=C(NCCCO)C(=O)Nc1c2c(nn1-c1ccccc1)CSC2`, the Potency result was “inactive”.

`CCOc1ccc(N(Cc2ccccc2)C(=O)c2nc(S(C)(=O)=O)ncc2Cl)cc1`: the Potency entry is “inactive”.

For the compound `CC1=C/C(=N\OS(=O)(=O)c2ccccc2)C=CC1=O`, the Potency is 22.4 µM (active).

With `CCc1ccc(CN(Cc2ccco2)C(=O)c2ccccc2Cl)cc1`, the Potency entry was “inactive”.

For `Cc1ccc(C)c(N2CCN(C(=O)Cn3ncn4cccc4c3=O)CC2)c1`, the Potency result is “inactive”.

For the compound `COc1ccc(-c2noc(-c3ccc(N4CCN(c5ccccc5)CC4)c([N+](=O)[O-])c3)n2)cc1OC`, the Potency entry is “inactive”.

Take `CCOc1ccc(CNC(=O)c2cccc(Nc3nc4ccccc4n4nnnc34)c2)cc1OC`: the Potency result is “inactive”.

Turning to `COC(=O)c1c(NC(=O)C(=O)N2CCCCC2)sc2c1CC(C)(C)OC2`, the Potency entry was “inactive”.

In the case of `COc1cc(OC)c(NC(=O)Cc2ccc(-n3c(C)nc4cccnc43)cc2)cc1Cl`, the Potency result is “inactive”.

As for `Cc1ccc(Cl)cc1N1CCN(C(=O)CN2C(=O)COc3ccc(S(=O)(=O)N4CCOCC4)cc32)CC1`, the Potency result is “inactive”.

Take `COc1ccc(-c2nc(SCC(=O)N3CCOCC3)n[nH]2)cc1`: the Potency result is “inactive”.

For `COc1ccc(-c2cc(C(F)(F)F)n3nc(-c4ccccc4)cc3n2)cc1OC`, the Potency entry was “inactive”.

`CC1=C(c2ccc(F)cc2)S(=O)(=O)N=C1N1CCC(C(=O)NCCc2ccccc2C)CC1`: the Potency result was “inactive”.

In the case of `COc1ccc(C(=O)N2CCCCC2C(=O)Nc2ccc(-n3nc(C)cc3C)cc2)o1` (stereo not given), the Potency was 15.8 µM (active).

As to `Cc1cc(N=Nc2ccc3ccccc3c2)ccc1O`, the Potency was 44.7 µM (active).

Consider `Cc1ccc(C)c(NC(=O)Cn2ccn(-c3ccc(F)cc3)c(=O)c2=O)c1`, for which the Potency result is “inactive”.

For `COc1ccc(CNC(=O)CC2Oc3ccc(C)cc3NC2=O)cc1` (stereo not given), the Potency entry is “inactive”.

As for `COc1cc(OC)cc(-c2c(-c3ccc(F)cc3)c3cc(-c4ccc5cc[nH]c5c4)ccc3n2C)c1`, the Potency entry was “inactive”.

Take `Cc1ccc(S(=O)(=O)NC2CCCCCC2)cc1`: the Potency result is “inactive”.

Regarding `COc1ccc(-c2cc(-c3ccccc3)nc3c2COc2ccc(Cl)cc2-3)cc1`, the Potency result is “inactive”.

For `CN1CCN(C2(CNC(=O)COc3ccc(C(C)(C)C)cc3)CCCCC2)CC1`, the Potency entry was “inactive”.

For the compound `Cc1ccc2c(c1)C(c1ccccc1)N(C(=O)c1ccc(S(=O)(=O)N3CCOCC3)cc1)CC(=O)N2` (stereo not given), the Potency was 50.1 µM (active).

Take `COc1cc(C(=O)NCCc2csc3nc(-c4ccccc4C)nn23)cc(OC)c1OC`: the Potency entry is “inactive”.

Take `Cc1cc(C)cc(NC(=O)Cn2c(=O)c3ccccc3n3nncc23)c1`: the Potency entry was “inactive”.

As to `Cc1ccc(C)c(Cn2c(CCCNC(=O)C3CCCCC3)nc3ccccc32)c1`, the Potency entry was “inactive”.

Take `COc1ccc(CCN2C(=O)c3oc4cc(C)cc(C)c4c(=O)c3C2c2ccccc2F)cc1OC` (stereo not given): the Potency result is “inactive”.

In the case of `Oc1ccc(N=Cc2sc3ccccc3c2Cl)cc1`, the Potency was 50.1 µM (active).

As to `CN(CC(=O)NCCc1ccc(F)cc1)CC(=O)Nc1ccc(F)c(F)c1F`, the Potency entry is “inactive”.

With `CCCN1CCN(CCCNC(=O)Cn2nc(CC)n3c(cc4occc43)c2=O)CC1`, the Potency result is “inactive”.

On to `O=C(O)c1ccc2c(c1)N(Cc1ccc(F)cc1)C(=O)c1ccccc1S2=O` (stereo not given), for which the Potency entry was “inactive”.

As to `CCN1CCC2(CC1)N=C(c1ccc(F)cc1)C(=S)N2C(=O)c1ccc(C)cc1`, the Potency was 31.6 µM (active).

Turning to `COc1ccccc1-c1cc(C(F)(F)F)nc(S(=O)(=O)CCCC(=O)Nc2cc(C)ccc2O)n1`, the Potency result is “inactive”.

As for `Cc1ccc(S(=O)(=O)N2CCC(N3CCCCCC3)CC2)cc1`, the Potency was 0.891 µM (active).

For `CCOc1ccc(CNC(=O)Cn2cc3c(n2)-c2c(oc(C(=O)N4CCCC4)c2C)CC3)cc1`, the Potency entry is “inactive”.

Regarding `Cc1cccc(C2CC(=O)Oc3c2c(=O)n(C)c2ccccc32)c1` (stereo not given), the Potency result is “inactive”.

In the case of `CCCCCCCCOC1OC(CO)C(O)C(O)C1NC(C)=O` (stereo not given), the Potency is 79.4 µM (active).

For the compound `O=C(c1cc(-c2ccc(Cl)cc2)on1)N1CCN(c2ccccc2)CC1`, the Potency result was “inactive”.

`O=C(Cn1nnc(-c2ccc3c(c2)OCO3)n1)NCc1ccco1`: the Potency entry is “inactive”.

Regarding `CN(C)c1ccc(C(CNC(=O)c2ccc(F)cc2)c2c[nH]c3ccccc23)cc1` (stereo not given), the Potency is 25.1 µM (active).
